Vif-APOBEC3F blk: qHTS for Inhibitors of Vif-A3F Interactions: qHTS | HeLa A3F-eYFP + Vif (tagged APOBEC3F with the HIV-1 protein that degrades it), YFP fluorescence increase | Potency, µM (titrated, usually from 46.1 µM), inactives show top-dose activity, negative = active | actives 0.2% (n = 390,000) | AID 602313, 2012; note: potency is the fitted concentration of half-maximal effect; % of control where 0% means no effect; nearly all actives have a fitted effect of over 65% in size
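HeLa cells stably expressing A3F-eYFP plus Vif, plated and incubated overnight at 37 deg C, then exposed to compounds overnight at 37 deg C. Blocked degradation read as raised yellow fluorescence (Ex 488/Em 500-530).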
BCR signal inh: qHTS Assay to Find Inhibitors of Chronic Active B-Cell Receptor Signaling; ABC-DLBCL IkBa-CBG/CBR reporter, luminescence ratio, 4 h; Potency, µM (highest dose often 46.1 µM), without a hit: at the top dose activity change, negative = inhibition, most hits filed as inhibitors; actives 0.05% (n = 340,000); AID 493014, 2011; active = well fitted inhibition curve with a large enough effect in the signal ratio, with a control signal flat, not every such curve was filed as active; inconclusive = small, poorly fitted or top-dose-only effect, or effect the other way, or a change in a side signal; the % refers to the signal ratio;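 note: potency is the fitted concentration of half-maximal effect; plate controls were basal doxycycline-induced cells for no effect and cells given 10 µM MG132 for full effect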
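Cell line TMD8 (human ABC DLBCL), stably expressing tet-inducible CBG68-IkBa fusion and CBR; IMDM/0.5% FBS; cpd up to 46 uM; dox induction, 4 h, 37C/5% CO2; dual luminescence; green/red ratio; MG132 control.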
uPA surface inh: qHTS for Inhibitors of Cell Surface uPA Generation. cell surface uPA generation assay, qHTS. Potency, µM (titrated, usually from 38.3 µM), inactives show at the top dose activity change, negative = inhibition, usual class: inhibitors. actives 0.31% (n = 330,000). AID 540303, 2011; active = well fitted inhibition curve with a large enough effect; inconclusive = small, poorly fitted or top-dose-only effect; inactive = no such curve, though single readings can be large or run the other way; tested in mouse RAW 264.7 cells; note: potency is the fitted concentration of half-maximal effect; % is set by controls: 0 for no effect and ±100 for the full control effect; nearly all actives have a fitted effect of over 55% in size
Vif-APOBEC3G blk: qHTS for Inhibitors of Vif-A3G Interactions: qHTS; actives 0.076% (n = 410,000); HeLa A3G-eYFP + Vif (tagged APOBEC3G with the HIV-1 protein that degrades it), YFP fluorescence, overnight; Potency, µM (top dose mostly 46.1 µM), for inactives: top-dose activity, negative = active, most hits filed as inhibitors; AID 602310, 2012; DNA dC->dU-editing enzyme APOBEC-3G (Homo sapiens), Q9HC16; note: potency is the fitted concentration of half-maximal effect; % is set by controls: 0 for no effect and ±100 for the full control effect; nearly all actives have a fitted effect of over 60% in size
Target sequence (Q9HC16 whole entry, looked up): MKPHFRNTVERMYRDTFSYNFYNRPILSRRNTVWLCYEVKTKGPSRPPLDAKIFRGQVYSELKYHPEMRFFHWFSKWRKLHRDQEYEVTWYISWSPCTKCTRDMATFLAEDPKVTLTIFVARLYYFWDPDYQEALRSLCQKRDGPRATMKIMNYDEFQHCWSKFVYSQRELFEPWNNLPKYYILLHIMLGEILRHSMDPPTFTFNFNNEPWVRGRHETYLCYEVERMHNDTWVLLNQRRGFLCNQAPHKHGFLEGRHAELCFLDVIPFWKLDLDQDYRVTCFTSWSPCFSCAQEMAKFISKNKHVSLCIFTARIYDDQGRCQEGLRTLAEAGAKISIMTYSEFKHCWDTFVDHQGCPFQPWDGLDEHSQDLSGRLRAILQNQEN
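HeLa cells stably expressing Vif and C-terminally eYFP-tagged A3G, seeded overnight at 37 deg C, then exposed to compound by pintool overnight at 37 deg C. Rise in yellow fluorescence (Ex 488/Em 500-530, Acumen) marks blocked Vif-driven A3G degradation.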
TCR activator: Activators of T cell receptors: qHTS campaign | Potency, µM (series often up to 9.22 µM), without a hit: at the top dose activation of IL-2 secretion, most hits filed as activators | 330,000 tested, under 10 active | primary human leukocytes, anti-CD3, IL-2 HTRF, 48 h; note: % of control where 0% means no effect
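Readout: HTRF IL-2, Eu-cryptate/d2 antibody pair, 320nm excitation, 665nm emission. Stimulus: a-CD3 beads, no co-stimulation. Cells: primary human leukocytes. Exposure: 48 hr with compound.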
MBNL1-CUG inh: qHTS Assay for Inhibitors of MBNL1-poly(CUG) RNA binding; Muscleblind-like protein 1 (Homo sapiens), Q9NR56; TR-FRET MBNL1-His/biotin-(CUG)12 binding, 665/545 ratio; Potency, µM (titrated, usually from 57.5 µM), for the others: top-dose activity change, negative = inhibition, usual class: inhibitors; actives 0.036% (n = 280,000); active = well fitted inhibition curve with a large enough effect in the signal ratio, with a control signal flat, not every such curve was filed as active; inconclusive = small, poorly fitted or top-dose-only effect, or effect the other way, or a change in a side signal; inactive = no such curve, though single readings can be large or run the other way; the % refers to the signal ratio; note: potency is the fitted concentration of half-maximal effect; % is set by controls: 0 for no effect and ±100 for the full control effect
Target sequence (Q9NR56 whole entry, looked up): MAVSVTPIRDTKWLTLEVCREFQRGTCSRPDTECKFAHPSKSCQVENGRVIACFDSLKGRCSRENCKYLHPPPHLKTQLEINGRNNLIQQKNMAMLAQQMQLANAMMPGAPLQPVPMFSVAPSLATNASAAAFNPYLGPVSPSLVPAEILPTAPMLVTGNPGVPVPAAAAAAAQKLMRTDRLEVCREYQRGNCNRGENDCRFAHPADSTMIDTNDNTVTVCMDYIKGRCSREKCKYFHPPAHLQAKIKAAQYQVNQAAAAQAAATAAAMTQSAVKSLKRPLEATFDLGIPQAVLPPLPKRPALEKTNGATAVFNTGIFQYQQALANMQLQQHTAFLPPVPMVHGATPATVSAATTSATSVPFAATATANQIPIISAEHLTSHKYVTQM
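Inhibition of protein-RNA binding appears as loss of TR-FRET between terbium anti-His antibody on MBNL1-His and streptavidin-XL665 on biotin-(CUG)12. Activity is normalized to buffer-only and uninhibited-complex controls.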
Starred values were filed as active, the others as inactive; ? = inconclusive; / = no result shown; [ ] = dose if it differs, or a comment. Rows were chosen to be rich in hits. Some 0.54% of all compounds tested hit in one or more screens of this group. Unless noted, calls come from the whole dose curve; as a rule, active = well fitted curve in the direction sought with a large enough effect; inconclusive = small, poorly fitted or top-dose-only effect, or another doubt; inactive = no such curve, though single readings can be large; an effect the other way counts as inactive or inconclusive.

SMILES	Vif-APOBEC3F blk	BCR signal inh	uPA surface inh	Vif-APOBEC3G blk	TCR activator	MBNL1-CUG inh
COCCN(Cc1cc2cc(C)cc(C)c2nc1Cl)C(=O)Nc1ccccc1	-8%	16µM*	?	?	5%	-3%
COc1ccc(F)c(Cn2cnc3c(cnn3C(C)(C)C)c2=O)c1Cl	/	/	/	-1%	/	/
O=C(/C=C/c1ccccc1)C1C(=O)c2ccccc2C1=O	-6%	?	-10%	2%	-3%[46.1 µM]	1%
CCN1CCN(Cc2ccc(NC(=O)c3ccc(C)c(/C=C/c4cnc(Nc5cc(N6CCNCC6)nc(C)n5)cn4)c3)cc2C(F)(F)F)CC1	32µM*	?	?	?	-1%	-2%
Cc1ccc(C)c2nc3sc(C(=O)N4CCOCC4)c(N)c3cc12	?	6%	-17%	10µM*	6%	-1%
C/C(=N\NC(=O)c1ccc(O)cc1)c1cccc(NC(=O)c2ccccc2C)c1	7%	?	10µM*	?	0%	5%
CC1(N2CCCCC2)C(=O)c2ccccc2C1=O	2%	-3%	-2%	0%	-1%[46.1 µM]	?
COCCCNc1nc2ccccc2nc1NS(=O)(=O)c1ccc(C)cc1	?	?	4%	-7%	-8%	12%
O=C1/C(=C/c2cccnc2)CCC/C1=C\c1cccnc1	5%	?	8.9µM*	?	-1%	-23%
COc1ccc(Br)cc1/C=N/NC(=O)c1cc(Br)ccc1O	/	?	/	/	/	-1%
C=CCn1c2ccccc2c(=O)c2cc(C#CC[C@@H](C)O)ccc21	0%	10%	4µM*	7%	2%	/
O=C(NCC1CC1)c1ccc2c3n(nc2c1)-c1ccccc1CO3	-6%	?	1.4µM*	-4%	-1%	?
COc1cccc(/C=N/NC(=O)c2cc3c(OC)ccc(OC)c3[nH]2)c1O	-2%	3.2µM*	6.3µM*	-9%	-2%	3%
CN(C)C1CCC(CC2CCc3ccccc32)CC1 (stereo not given)	/	/	/	-2%	/	/
COCCOC(=O)c1[nH]c2c(c1C)C(=O)CC(c1cccs1)C2 (stereo not given)	-27%	?	1µM*	?	-5%	3%
CCN(CC)c1ccc(/C=C/c2cccc[n+]2C)c(OC)c1	-530%	-1%	-18%	7.9µM*	-1%	?
O=C(C[n+]1csc2ccccc21)c1cccc([N+](=O)[O-])c1	/	/	/	4%	/	/
CCCCCCCCCC[n+]1ccc(/C=C/c2c[nH]c3ccccc23)c2ccccc21	/	/	/	4%	/	/
COc1ccc(S(=O)(=O)Cc2ccc(C(=O)N3CCN(c4cccc(C)c4)C(C)C3)o2)cc1 (stereo not given)	-1%	?	5.6µM*	-17%	2%	-11%
COc1cc2c(NC3CCN(C)CC3)nc(N3CCCCC3)nc2cc1OCCCN(C)C	/	/	/	-8%	/	/
Cc1cc[n+](CC(=O)c2ccc(F)cc2)c2ccccc12	/	/	/	-1%	/	/
O=C(NC(=S)N1CCOCC1)c1ccc([N+](=O)[O-])cc1	5%	23µM*	-2%	-1%	4%[46.1 µM]	?
O=C(Nc1ccc(OC(F)F)cc1)c1nc(S(=O)(=O)Cc2ccccc2F)ncc1Cl	/	/	/	-8%	/	/
C[N+](C)(CCCCCI)c1ccc(/C=C/c2nc3ccccc3s2)cc1	/	/	/	4%	/	/
CCOc1ccc(NC(=O)Cc2c[nH]c3ccccc23)cc1	2%	-1%	/	-6%	/	/
SMILES	Vif-APOBEC3F blk	BCR signal inh	uPA surface inh	Vif-APOBEC3G blk	TCR activator	MBNL1-CUG inh
COc1cc(/C=C/c2ccnc3ccccc23)cc(OC)c1OC	/	/	/	-26%	/	/
CCNC(=O)C1(C)CCN(C(=O)c2ccc(C)c(F)c2)C1 (stereo not given)	/	/	/	2%	/	/
C[N+]1(CC(=O)c2ccc(Cl)c(Cl)c2)CCOCC1	/	/	/	-4%	/	/
CCN(CC)c1ccc(/C=C/C(=O)c2ccc(Br)cc2)cc1	25µM*	12%	3%	?	4%[46.1 µM]	3%
CC(=O)Oc1ccc(N2C(=O)c3cccc4c([N+](=O)[O-])ccc(c34)C2=O)cc1	22µM*	2%	-6%	?	-7%	?
C=CCN=c1scc(-c2ccc(F)cc2)n1/N=C/c1ccccn1	?	0%	-14%	-5%	-5%[46.1 µM]	9%
COc1cnc(-c2ccccn2)nc1Oc1ccc(F)cc1F	11µM*	0%	-3%	-1%	-4%	5%
CN1C[C@H](C(=O)N[C@]2(C)O[C@@]3(O)[C@@H]4CCCN4C(=O)[C@H](Cc4ccccc4)N3C2=O)CC2c3cccc4[nH]cc(c34)C[C@H]21 (stereo not given in full)	1%	?	-11%	-3%	-8%	/
O=C1C=C(Nc2ccc(Cl)cc2Cl)CC(c2ccco2)C1 (stereo not given)	-14%	13µM*	-9%	?	7%	3%
COc1ccc(-c2cnnc(N/N=C/c3ccc(O)cc3)n2)cc1	-5%	-19%	-8%	-23%	-2%	?
CCN(CC)c1ccc2cc(-c3nc4sc5c(c4c(=O)[nH]3)CCC(C(C)(C)C)C5)c(=O)oc2c1 (stereo not given)	?	/	/	10µM*	/	/
COc1cc(-c2noc(C)c2/C=C/c2cccc([N+](=O)[O-])c2)cc(OC)c1OC	2%	?	0.11µM*	?	3%	24%
Cc1ccc(/C=C/c2ccc(N(C)C)cc2)[n+](C)c1	?	0%	?	11µM*	0%	?
Cn1c(CC(=O)Nc2ccc(Cl)c(Cl)c2)n[nH]c1=S	14%	0%	3%	-8%	1%	1%
Cc1ccc2c(/C=C/c3ccc(N(C)C)cc3)c(C)cnc2c1	/	/	/	-16%	/	/
COc1ccc(NC(=S)Nc2ncccc2C)cc1OC	15%	?	-6%	-5%	5%	-4%
COc1cc(-c2noc(C)c2/C=C/c2ccc(C(=O)O)cc2)cc(OC)c1OC	4%	0%	?	?	13%	?
CCn1c2ccccc2c2cc(NC(=O)c3coc(=O)c(Br)c3)ccc21	/	?	/	/	/	5%
S=C(NCCCc1cnc[nH]1)NCCCN(Cc1ccc(Cl)cc1)c1ncc(Br)cn1	/	/	/	-20%	/	/
CC1=C(n2nnc3ccccc32)C(c2ccccc2)C(C#N)=C(N)O1 (stereo not given)	25µM*	1%	-22%	-17%	2%	9%
COc1ccc(NC(C)=O)cc1NC(C)C(=O)Nc1ccc(S(=O)(=O)N2CCCCC2)cc1 (stereo not given)	0%	2%	3.2µM*	-6%	-5%	/
CC(C)(C)n1ncc2c(=O)n(Cc3ccccc3-c3ccccc3)cnc21	/	/	/	-4%	/	/

Screens (PubChem BioAssay)
